{"source": "PubChem BioAssay (Tox21)", "note": "Inconclusive results are not listed. Entries that show only a call come without a potency. Active and inactive are the calls of the source. The call rests on the fitted dose curve. Potency means the concentration at half of the fitted maximal effect."}
{"molecular_target": "Muscarinic acetylcholine receptor M1 (Homo sapiens) (UniProt P11229)", "sequence (P11229 whole entry, looked up)": "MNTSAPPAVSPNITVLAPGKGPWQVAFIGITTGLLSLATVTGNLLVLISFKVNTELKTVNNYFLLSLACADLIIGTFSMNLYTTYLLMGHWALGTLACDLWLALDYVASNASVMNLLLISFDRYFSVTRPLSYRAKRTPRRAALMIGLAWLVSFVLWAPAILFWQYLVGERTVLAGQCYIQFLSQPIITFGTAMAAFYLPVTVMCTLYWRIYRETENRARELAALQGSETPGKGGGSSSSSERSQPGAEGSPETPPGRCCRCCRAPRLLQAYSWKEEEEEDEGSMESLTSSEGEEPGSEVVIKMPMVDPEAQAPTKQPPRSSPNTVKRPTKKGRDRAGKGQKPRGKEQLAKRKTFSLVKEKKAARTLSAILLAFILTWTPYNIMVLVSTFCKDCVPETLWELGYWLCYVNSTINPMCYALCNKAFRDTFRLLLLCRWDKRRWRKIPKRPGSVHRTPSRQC", "test": "Cholinergic receptor muscarinic 1 (CHRM1) small molecule antagonists, cell-based qHTS assay (AID 1963588); further: nearly all actives have a fitted effect of over 40% in size", "conditions": "CHRM1-CHO antagonist mode, calcium flux fluorescence; series mostly up to 61.5 µM", "description": "National Center for Advancing Translational Sciences [NCATS]\nDivision of Preclinical Innovation [DPI]\nU.S. Environmental Protection Agency [EPA]\nNational Institutes of Environmental Health Sciences [NIEHS]\nNational Toxicology Program [NTP]\nU.S. Food and Drug Administration [FDA]\nThe CHRM1 is a muscarinic receptor. This receptor plays a crucial role in learning and memory processes and has long been identified as a promising therapeutic target for the improvement of cognitive decline in Alzheimer's disease (AD). The CHRM1-CHO cell line stably expressing human muscarinic acetylcholine receptor M1 (CHRM1) can be used for screening agonists and antagonists of interactions between CHRM1 and its ligands. The CHRM1-CHO Calcium Flux Assay is a homogeneous fluorescence-based assay for detecting the intracellular calcium level using FDSS kinetic plate reader system.\nTox21 Assay Protocol Summary:\nCHRM1-CHO cells were dispensed at 1000 cells/3uL/well in 1536-well black-clear bottom plates using a Multidrop Dispenser. After the assay plates were incubated at a 37 C/5% CO2 incubator for 18 h, 3 uL of Dye Loading Buffer was transferred to the assay plate by a Flying Reagent Dispenser. The assay plates were incubated at 37 C for 1h. For antagonist mode, 23 nL of compounds dissolved in DMSO, positive controls or DMSO only was transferred to the assay plate by a pin tool. After 5 min incubation at room temperature, 1.5 uL of acetylcholine at 50nM was added to each well. The fluorescence intensity in the plates was measured using FDSS 7000EX kinetic plate reader for 3 min at 1 sec intervals. Each test compound was measured at 15 concentrations in three independent runs."}
{"molecule": "COC(=O)NS(=O)(=O)c1ccc(N)cc1", "Potency": "inactive"}
{"molecule": "C#CCOC(C(=O)OCCN(C)C)(c1ccccc1)c1ccccc1", "Potency": "inactive"}
{"molecule": "CC1=C(C(=O)Nc2ccccc2)SCCO1", "Potency": "inactive"}
{"molecule": "COc1ccc(N)cc1N", "Potency": "inactive"}
{"molecule": "CC(Cl)C(=O)O", "note": "(stereo not given)", "Potency": "inactive"}
{"molecule": "N#Cc1cccnc1", "Potency": "inactive"}
{"molecule": "COc1ccc(C(O)(c2cncnc2)C2CC2)cc1", "note": "(stereo not given)", "Potency": "inactive"}
{"molecule": "CN(CCO)CCO", "Potency": "inactive"}
{"molecule": "CN(C)C(=O)Nc1cccc(C(F)(F)F)c1", "Potency": "inactive"}
{"molecule": "CCCCCCCCCCOC(=O)c1ccccc1C(=O)OCCCCCCCCCC", "Potency": "inactive"}
{"molecule": "C[N+](C)(C)CC(=O)[O-]", "Potency": "inactive"}
{"molecule": "C=CC(=O)OCC(C)C", "Potency": "inactive"}
{"molecule": "Nc1ncc([N+](=O)[O-])s1", "Potency": "inactive"}
{"molecule": "O=C/C=C/c1ccco1", "Potency": "inactive"}
{"molecule": "CC1(C)CC(=O)CC(C)(C)N1[O]", "Potency": "inactive"}
{"molecule": "Oc1ccc(Cl)cc1Cl", "Potency": "inactive"}
{"molecule": "OCC(Cl)CCl", "note": "(stereo not given)", "Potency": "inactive"}
{"molecule": "CC(C)=CCN1CC[C@@]2(C)c3cc(O)ccc3C[C@@H]1[C@@H]2C", "Potency": "9.28 µM (active)"}
{"molecule": "CNC(=O)O/N=C/C(C)(C)S(C)(=O)=O", "Potency": "inactive"}
{"molecule": "CCBr", "Potency": "inactive"}
{"molecule": "CNCC(O)c1ccc(O)cc1", "note": "(stereo not given)", "Potency": "inactive"}
{"molecule": "CN=C=O", "Potency": "inactive"}
{"molecule": "CCCCCCCCCCCCBr", "Potency": "inactive"}
{"molecule": "O=C(NC(=O)c1ccccc1Cl)Nc1ccc(OC(F)(F)F)cc1", "Potency": "inactive"}
{"molecule": "NNC(=S)NN", "Potency": "inactive"}
{"molecule": "O=[N+]([O-])/C=C/c1ccccc1", "Potency": "inactive"}
{"molecule": "CC(C)c1ccc(O)cc1", "Potency": "inactive"}
{"molecule": "CNC(=O)Oc1ccccc1OC(C)C", "Potency": "inactive"}
{"molecule": "C[C@]12CCC(=O)C(O)=C1CC[C@@H]1[C@@H]2CC[C@]2(C)C(=O)CC[C@@H]12", "Potency": "inactive"}
{"molecule": "CC(C)(c1ccc(OCC2CO2)cc1)c1ccc(OCC2CO2)cc1", "note": "(stereo not given)", "Potency": "inactive"}
{"molecule": "COC(=O)c1ccccc1N", "Potency": "inactive"}
{"molecule": "Cc1cccc(N)c1N", "Potency": "inactive"}
{"molecule": "CN(C)C(=S)SSC(=S)N(C)C", "Potency": "inactive"}
{"molecule": "CN(C)C(=O)C(c1ccccc1)c1ccccc1", "Potency": "inactive"}
{"molecule": "CC[C@H](N)c1ccccc1", "Potency": "inactive"}
{"molecule": "COc1ccc(N)cc1", "Potency": "inactive"}
{"molecule": "O=C(CCN1CC1)OCC(CO)(COC(=O)CCN1CC1)COC(=O)CCN1CC1", "Potency": "inactive"}
{"molecule": "Cc1ccc([N+](=O)[O-])cc1C", "Potency": "inactive"}
{"molecule": "O=C1c2ccccc2C(=O)N1SC(Cl)(Cl)Cl", "Potency": "inactive"}
{"molecule": "Cc1cccc(N)c1C", "Potency": "inactive"}
